This note sets out measurements from PubChem BioAssay.

The test system of assay [1] is PRMT1 (protein arginine N-methyltransferase 1). Kind of assay: PRMT1 binders on small-molecule microarrays, primary screen, biochemical, small-molecule microarray, 635 nm fluorescence (AID 1088).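 Also: binding of Prmt1 protein to compounds spotted on small-molecule microarray slides.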 Conditions: small-molecule microarray binding, higher = more signal.
The nature of assay [2]: yeast growth modulation, basal conditions, primary screen, YJM789 clinical isolate, OD600, 24 h (AID 1089).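 Also: growth of clinical yeast isolate S. cerevisiae YJM 789 seeded 1000 cells per well; test concentration not given here.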 Conditions: S. cerevisiae YJM789 growth, higher = more signal, called active from +8 up or from −8 down.
A short description of assay [3]: fission yeast growth modulation, primary screen, strain 972, OD600, 24 h, no modulator (AID 1090).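 Also: basal condition with compound alone and no growth modifier present; test concentration not given here.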 Conditions: S. pombe 972 growth, higher = more signal, called active from +8 up or from −8 down.
Assay [4] is described as follows: S. cerevisiae growth modulation with rapamycin, primary screen, strain BY4716, OD600, 96 h (AID 1091). Also: test concentration not given here. Conditions: higher = more signal, called active from +8 up or from −8 down.
The target of assay [5] is Torsin-1A-interacting protein 2 (Homo sapiens) (UniProt Q8NFQ8). The assay is described as follows: LULL1 binders on small-molecule microarray, primary screen, cell lysate, human LULL1 lysate, 635/667 nm fluorescence (AID 1092).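 Also: probe is lysate of COS7 cells overexpressing human LULL1; score merges per-feature 667 nm fluorescence with signal-to-noise.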 Conditions: hLULL1 lysate binding, 635 nm fluorescence, higher = more signal.
Chain of Torsin-1A-interacting protein 2 (Homo sapiens) (Q8NFQ8 whole entry, looked up): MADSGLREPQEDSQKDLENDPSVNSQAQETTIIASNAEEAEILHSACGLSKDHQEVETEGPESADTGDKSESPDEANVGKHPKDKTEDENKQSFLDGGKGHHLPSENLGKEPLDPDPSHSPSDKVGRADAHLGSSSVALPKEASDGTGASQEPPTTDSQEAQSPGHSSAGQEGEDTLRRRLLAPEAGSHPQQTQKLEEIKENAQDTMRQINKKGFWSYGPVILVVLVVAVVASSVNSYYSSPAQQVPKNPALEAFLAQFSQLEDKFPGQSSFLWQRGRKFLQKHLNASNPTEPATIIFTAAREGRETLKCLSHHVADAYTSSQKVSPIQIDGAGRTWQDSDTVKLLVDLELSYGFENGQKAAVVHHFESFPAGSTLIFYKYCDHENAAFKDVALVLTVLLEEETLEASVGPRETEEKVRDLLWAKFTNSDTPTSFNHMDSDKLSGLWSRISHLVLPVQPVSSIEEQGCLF
A short description of assay [6]: E. coli growth modulation, two-sided OD650, primary screen, E. coli filamentation project, strain DRC41, 24 h (AID 1093).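 Also: MC1000 strain lacking acrAB efflux and sulA so SOS filamentation is blocked; test concentration not given here.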 Conditions: OD650, 24 h, higher = more signal, called active from +8 up or from −8 down.
Assay [7] can be described thus: small-molecule microarray binders of probe aLefty2, primary screen, biochemical, biotinylated probe, 635/667 nm fluorescence (AID 1094).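 Also: score merges spot fluorescence near 667 nm with spot signal-to-noise ratio.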 Conditions: higher = more signal.
Assay [8] concerns Noggin (protein binding on small-molecule microarray). The assay is described as follows: Noggin binders on small-molecule microarray, primary screen, biochemical, 635/667 nm fluorescence (AID 1095).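 Also: score merges 667 nm feature fluorescence with signal to noise over triplicate slides.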 Conditions: 635 nm fluorescence, higher = more signal.
The target in assay [9] is Neurogenic locus notch homolog protein 3 (Homo sapiens) (UniProt Q9UM47). Kind of assay: NOTCH3 binders on small-molecule microarray, primary screen, biochemical, 635/667 nm fluorescence (AID 1096). Conditions: NOTCH3 binding, 635 nm fluorescence, higher = more signal.
Chain of Neurogenic locus notch homolog protein 3 (Homo sapiens) (Q9UM47 whole entry, looked up): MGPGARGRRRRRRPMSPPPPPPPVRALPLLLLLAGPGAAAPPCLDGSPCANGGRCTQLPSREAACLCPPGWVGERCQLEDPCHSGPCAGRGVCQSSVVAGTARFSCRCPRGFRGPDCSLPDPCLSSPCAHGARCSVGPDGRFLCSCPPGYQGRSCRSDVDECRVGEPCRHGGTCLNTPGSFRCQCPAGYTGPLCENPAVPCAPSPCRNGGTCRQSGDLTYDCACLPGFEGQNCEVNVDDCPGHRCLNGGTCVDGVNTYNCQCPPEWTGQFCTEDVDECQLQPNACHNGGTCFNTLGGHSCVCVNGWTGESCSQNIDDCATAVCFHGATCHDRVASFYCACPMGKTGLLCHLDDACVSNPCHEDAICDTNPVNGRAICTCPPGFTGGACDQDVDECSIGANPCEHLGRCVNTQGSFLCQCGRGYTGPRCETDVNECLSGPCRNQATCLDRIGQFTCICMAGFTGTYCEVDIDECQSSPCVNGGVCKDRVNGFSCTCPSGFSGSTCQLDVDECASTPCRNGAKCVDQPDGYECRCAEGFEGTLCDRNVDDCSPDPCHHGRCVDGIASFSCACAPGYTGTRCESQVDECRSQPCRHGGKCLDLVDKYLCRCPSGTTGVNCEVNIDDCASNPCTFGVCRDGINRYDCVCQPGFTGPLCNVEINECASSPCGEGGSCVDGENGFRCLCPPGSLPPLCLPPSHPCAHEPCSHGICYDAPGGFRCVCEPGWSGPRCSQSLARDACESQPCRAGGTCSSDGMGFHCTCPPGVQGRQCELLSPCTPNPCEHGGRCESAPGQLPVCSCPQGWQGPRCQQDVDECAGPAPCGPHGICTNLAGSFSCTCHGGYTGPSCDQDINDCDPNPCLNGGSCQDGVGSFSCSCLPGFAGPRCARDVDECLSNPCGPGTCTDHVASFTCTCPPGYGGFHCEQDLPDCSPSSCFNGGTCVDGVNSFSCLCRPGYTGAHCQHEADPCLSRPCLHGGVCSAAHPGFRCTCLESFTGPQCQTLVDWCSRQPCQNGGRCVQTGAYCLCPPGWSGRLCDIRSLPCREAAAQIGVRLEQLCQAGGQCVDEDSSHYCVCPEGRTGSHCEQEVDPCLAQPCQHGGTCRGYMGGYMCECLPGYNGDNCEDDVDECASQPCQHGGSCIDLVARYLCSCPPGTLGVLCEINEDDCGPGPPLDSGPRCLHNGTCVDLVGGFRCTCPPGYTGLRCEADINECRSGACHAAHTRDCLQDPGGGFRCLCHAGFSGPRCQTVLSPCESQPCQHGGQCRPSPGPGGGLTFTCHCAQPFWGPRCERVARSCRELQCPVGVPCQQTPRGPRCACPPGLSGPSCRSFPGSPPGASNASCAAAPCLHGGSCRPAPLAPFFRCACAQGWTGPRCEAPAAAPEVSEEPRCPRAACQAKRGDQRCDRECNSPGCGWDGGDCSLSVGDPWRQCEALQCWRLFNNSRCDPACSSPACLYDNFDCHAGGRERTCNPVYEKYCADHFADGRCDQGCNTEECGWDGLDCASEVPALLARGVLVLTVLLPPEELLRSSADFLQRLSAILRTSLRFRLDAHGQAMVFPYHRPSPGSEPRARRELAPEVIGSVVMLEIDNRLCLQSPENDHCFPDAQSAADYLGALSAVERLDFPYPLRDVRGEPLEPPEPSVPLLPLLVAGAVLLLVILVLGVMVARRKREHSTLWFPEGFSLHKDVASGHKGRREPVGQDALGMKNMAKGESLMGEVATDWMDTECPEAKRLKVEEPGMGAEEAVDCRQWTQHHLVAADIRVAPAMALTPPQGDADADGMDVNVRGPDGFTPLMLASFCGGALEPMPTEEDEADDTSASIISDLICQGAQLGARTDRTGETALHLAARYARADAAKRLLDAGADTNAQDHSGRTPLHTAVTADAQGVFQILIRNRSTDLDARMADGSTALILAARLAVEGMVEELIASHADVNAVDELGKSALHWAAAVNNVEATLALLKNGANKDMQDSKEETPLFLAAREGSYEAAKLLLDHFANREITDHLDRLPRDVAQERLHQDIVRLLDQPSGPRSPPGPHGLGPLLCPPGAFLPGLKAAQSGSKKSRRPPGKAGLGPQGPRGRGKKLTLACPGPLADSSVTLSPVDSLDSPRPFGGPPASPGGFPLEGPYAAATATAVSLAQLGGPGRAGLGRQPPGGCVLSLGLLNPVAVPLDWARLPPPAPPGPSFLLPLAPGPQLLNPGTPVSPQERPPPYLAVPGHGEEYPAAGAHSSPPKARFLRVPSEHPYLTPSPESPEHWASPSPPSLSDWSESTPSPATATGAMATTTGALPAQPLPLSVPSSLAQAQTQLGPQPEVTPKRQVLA
Assay [10] is described as follows: small-molecule microarray binders of probe aEGFR, primary screen, biochemical, biotinylated probe, 635/667 nm fluorescence (AID 1097).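 Also: probe is a biotinylated anti-EGFR antibody binding compounds printed on slides; score combines fluorescence near 667 nm and signal to noise of each spot.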 Particulars: higher = more signal.
The test system of assay [11] is Plasmodium falciparum Sir2 (PF13_0152, Sir2A). Kind of assay: pfSir2 binders on small-molecule microarrays, primary screen, biochemical, small-molecule microarray, 635 nm fluorescence (AID 1098).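 Also: score merges spot fluorescence intensity with its signal-to-noise ratio.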 Particulars: small-molecule microarray binding, fluorescence 635 nm; higher = more signal.
Assay [12] is described as follows: small-molecule microarray binders of probe aDKK1, primary screen, biochemical, biotinylated probe, 635/667 nm fluorescence (AID 1099).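 Also: score merges 667nm spot fluorescence with signal to noise across triplicate slides; reference of the scale not given here.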 Particulars: higher = more signal.
The nature of assay [13]: small-molecule microarray binders of probe aCHRDL2, primary screen, biochemical, biotinylated probe, 635/667 nm fluorescence (AID 1100). Conditions: higher = more signal.
Assay [14] is described as follows: splicing luciferase reporter signal modulators, primary screen, spliceosome inhibition project, cell-based, HEK293, splice +/- reporter (AID 1101).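 Also: HEK293 cells carrying a splicing-competent luciferase reporter gene; test concentration not given here.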 Conditions: luminescence, 24 h, higher = more signal, called active from +8 up or from −8 down.
The target of assay [15] is Fibroblast growth factor 10 (Homo sapiens) (UniProt O15520). The assay is described as follows: FGF10 binders on small-molecule microarrays, primary screen, biochemical, small-molecule microarray, 635 nm fluorescence (AID 1102). Particulars: FGF10 binding, fluorescence 635 nm, higher = more signal.
Chain of Fibroblast growth factor 10 (Homo sapiens) (O15520 whole entry, looked up): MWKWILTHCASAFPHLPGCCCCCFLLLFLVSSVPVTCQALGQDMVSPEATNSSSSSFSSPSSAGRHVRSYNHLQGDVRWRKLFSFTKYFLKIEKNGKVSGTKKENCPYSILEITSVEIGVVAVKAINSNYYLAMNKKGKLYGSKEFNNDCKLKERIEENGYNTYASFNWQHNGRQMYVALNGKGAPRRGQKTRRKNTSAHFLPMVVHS
Assay [16] deals with glycogen synthase kinase-3 (GSK3A per assay name; protocol says GSK3B). Kind of assay: GSK3 binders on small-molecule microarrays, primary screen, biochemical, small-molecule microarray, 635 nm fluorescence, GSK3A (AID 1103). Also: the record names both GSK3A and GSK3B. Particulars: small-molecule microarray binding, fluorescence 635 nm; higher = more signal.
Assay [17] concerns the target Epidermal growth factor receptor (Homo sapiens) (UniProt P00533). Kind of assay: EGFR binders on small-molecule microarrays, primary screen, biochemical, small-molecule microarray, 635 nm fluorescence (AID 1104).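 Also: score merges 667 nm emission intensity with spot signal to noise over triplicate slides.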 Particulars: EGFR binding, higher = more signal.
Assay [18] deals with Follistatin-related protein 3 (Homo sapiens) (UniProt O95633). Kind of assay: FSTL3 binders on small-molecule microarrays, primary screen, biochemical, small-molecule microarray, 635 nm fluorescence (AID 1105).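 Also: score merges emission near 667 nm and signal to noise per printed spot across three slides.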 Conditions: FSTL3 binding, higher = more signal.
Chain of Follistatin-related protein 3 (Homo sapiens) (O95633 whole entry, looked up): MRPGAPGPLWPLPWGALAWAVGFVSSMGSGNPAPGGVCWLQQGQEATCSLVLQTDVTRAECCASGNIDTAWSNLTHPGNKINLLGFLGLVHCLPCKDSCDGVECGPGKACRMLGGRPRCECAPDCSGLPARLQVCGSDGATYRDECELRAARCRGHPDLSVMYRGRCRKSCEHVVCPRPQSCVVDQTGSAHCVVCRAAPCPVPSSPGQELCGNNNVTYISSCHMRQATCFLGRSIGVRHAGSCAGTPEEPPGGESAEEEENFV
The target in assay [19] is Dickkopf-related protein 1 (Homo sapiens) (UniProt O94907). Kind of assay: DKK1 binders on small-molecule microarrays, primary screen, biochemical, small-molecule microarray, 635 nm fluorescence scan (AID 1106).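 Also: score merges emission near 667 nm with signal to noise over three replicate slides.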 Conditions: DKK1 binding, higher = more signal.
Chain of Dickkopf-related protein 1 (Homo sapiens) (O94907 whole entry, looked up): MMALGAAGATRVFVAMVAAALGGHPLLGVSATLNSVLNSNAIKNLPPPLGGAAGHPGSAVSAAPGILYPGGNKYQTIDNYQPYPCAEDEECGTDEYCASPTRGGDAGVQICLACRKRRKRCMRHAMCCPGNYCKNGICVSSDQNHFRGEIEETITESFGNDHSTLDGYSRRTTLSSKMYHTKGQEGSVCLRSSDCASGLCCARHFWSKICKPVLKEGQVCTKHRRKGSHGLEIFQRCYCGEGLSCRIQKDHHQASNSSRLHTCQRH
For assay [20], the system named is Inhibin beta A chain (activin A). The assay is described as follows: INHBA (activin A) binders on microarrays, primary screen, biochemical, small-molecule microarray, 635 nm fluorescence scan (AID 1107).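 Also: mouse activin A protein probed at 4.33 µg/mL on printed slides; score merges bound-protein fluorescence near 667 nm with spot signal-to-noise.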 Conditions: small-molecule microarray binding, higher = more signal.

Calls of active or inactive are those of the source.

Chain of Epidermal growth factor receptor (Homo sapiens) (P00533 whole entry, looked up): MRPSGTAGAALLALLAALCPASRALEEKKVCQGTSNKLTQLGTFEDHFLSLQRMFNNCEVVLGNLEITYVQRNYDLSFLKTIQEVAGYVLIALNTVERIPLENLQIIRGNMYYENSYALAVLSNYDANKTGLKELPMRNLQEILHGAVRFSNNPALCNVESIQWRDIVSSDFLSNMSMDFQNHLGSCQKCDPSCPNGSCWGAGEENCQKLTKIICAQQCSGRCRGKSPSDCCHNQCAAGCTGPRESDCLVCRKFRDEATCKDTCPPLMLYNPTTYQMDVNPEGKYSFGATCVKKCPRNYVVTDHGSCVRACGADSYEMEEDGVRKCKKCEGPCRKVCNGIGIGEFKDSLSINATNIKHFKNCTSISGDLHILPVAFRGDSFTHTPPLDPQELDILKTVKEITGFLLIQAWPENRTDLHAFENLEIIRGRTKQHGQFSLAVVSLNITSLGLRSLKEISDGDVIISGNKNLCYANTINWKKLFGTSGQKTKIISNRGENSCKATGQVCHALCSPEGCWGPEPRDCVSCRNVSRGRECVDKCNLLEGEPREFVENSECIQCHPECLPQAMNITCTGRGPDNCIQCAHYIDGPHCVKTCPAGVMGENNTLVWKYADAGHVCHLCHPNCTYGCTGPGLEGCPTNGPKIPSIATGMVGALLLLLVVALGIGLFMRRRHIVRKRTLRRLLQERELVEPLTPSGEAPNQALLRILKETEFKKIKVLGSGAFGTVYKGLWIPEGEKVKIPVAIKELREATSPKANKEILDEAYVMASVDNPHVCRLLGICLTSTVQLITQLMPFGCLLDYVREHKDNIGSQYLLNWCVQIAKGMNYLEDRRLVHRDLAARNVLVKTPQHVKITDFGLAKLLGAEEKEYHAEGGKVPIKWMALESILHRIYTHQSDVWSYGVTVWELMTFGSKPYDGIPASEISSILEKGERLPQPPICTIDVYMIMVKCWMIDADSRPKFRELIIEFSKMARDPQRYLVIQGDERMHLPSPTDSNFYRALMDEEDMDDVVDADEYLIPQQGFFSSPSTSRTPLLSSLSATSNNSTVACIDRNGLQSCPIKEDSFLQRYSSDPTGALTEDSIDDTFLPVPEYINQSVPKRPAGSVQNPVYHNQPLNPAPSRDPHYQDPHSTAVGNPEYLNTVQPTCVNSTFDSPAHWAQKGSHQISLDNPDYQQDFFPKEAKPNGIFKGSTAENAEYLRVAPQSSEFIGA

`C=C(C)C1CCC(C(O)C2C=CC3C(=O)N(C)C(=O)C3N2N2CCCCC2)CC1` (stereo not given): the composite z-score in [1] came to 1.53; in assay [5], 3.04; in [7], 0.398; in assay [8] it was 0.758; in [9], 1.04; in assay [10], 0.368. In addition, the composite z-score turned out to be 0.925 in [11]; 0.145 in [12]; 0.67 in assay [13]; 0.853 in assay [15]; 1.3 in assay [16]; 1.16 in [17]. Further, the values for the composite z-score in assay [18], in assay [19] and in assay [20] were 1.35, 0.986 and 1.42, respectively. The z-score in assay [2] was 1.26 (inactive); in assay [3], 0.642 (inactive); in assay [4] it was 2.25 (inactive); in assay [6], -0.867 (inactive); in assay [14] it was 0.929 (inactive).

As for `CCOC(=O)C1=CC[C@@H](c2ccc(OCc3ccccc3)c(OC)c2)N(S(=O)(=O)c2ccc(C)cc2)[C@H]1c1ccc(SC)cc1`, the composite z-score in [1] came out at 1.1; in [5], 3.21; in assay [7], 0.347; in assay [8], 0.257; in [9], 1.12; in assay [10] it was 0.206. In addition, the composite z-score was 1.26 in assay [11]; 0.842 in [12]; 1.04 in assay [13]; 1.1 in assay [15]; 0.587 in [16]; 0.838 in assay [17]. For the same molecule, the composite z-score came to 1.12 in [18], 0.174 in assay [19] and 0.994 in assay [20]. Moreover, the z-score is -0.448 (inactive) in assay [2]; 0.236 (inactive) in assay [3]; 1.94 (inactive) in assay [4]; -0.628 (inactive) in [6]; 0.236 (inactive) in assay [14].

Consider `C=C(C)[C@@H]1CC=C(C(O)C2C=CC3C(=O)N(c4ccccc4)C(=O)C3N2Nc2ccccc2F)CC1` (stereo not given in full), for which the composite z-score is 1.57 in assay [1]; 3.64 in assay [5]; 0.0865 in assay [7]; 0.443 in assay [8]; 1.01 in assay [9]; 0.11 in assay [10]. The composite z-score in [11] was 1.15; in [12], 0.671; in assay [13] it was 0.972; in assay [15] it was 1.08; in [16] it was 1.3; in assay [17] it was 0.662. For the same molecule, the composite z-score was 1.42 in [18], -0.112 in [19] and 0.725 in assay [20]. Further, the z-score is 1.59 (inactive) in assay [2]; 1.09 (inactive) in [3]; 3.06 (inactive) in [4]; -1.48 (inactive) in assay [6]; 0.869 (inactive) in assay [14].

Take `CCOC(=O)C[C@H]1[C@H](OC(=O)c2ccccc2-c2ccccc2)[C@@H](NC(=O)C2CCCCC2)c2cc(OCCCO)ccc2N1C(=O)Cc1ccc(OC)cc1`: the composite z-score is 0.143 in assay [1]; 0.735 in assay [5]; -0.132 in assay [7]; 0.159 in [8]; -0.292 in assay [9]; -0.139 in assay [10]. Also, the composite z-score in [11] is -0.0395; in assay [12], -0.189; in assay [13], 0.0017; in [15] it was 0.0134; in [16], -0.625; in assay [17], 0.0178. Also, the composite z-score in assay [18] is 0.138; in [19], -0.259; in [20], 0.489. The z-score was -0.93 (inactive) in assay [2]; -0.0289 (inactive) in assay [3]; -0.144 (inactive) in assay [4]; -1.05 (inactive) in [6]; -0.0496 (inactive) in assay [14].

Take `O=C(N1CCCCC1)[C@@]1(CCS(=O)(=O)c2ccccc2)COC(c2ccc(OCCCO)cc2)=N1`: the composite z-score in assay [1] was found to be 1.54; in [5] it was 2.84; in [7], 0.369; in [8] it was 1.04; in [9], 0.841; in [10], 0.219. The composite z-score in assay [11] was 1.38; in [12] it was 1.12; in [13], 1.21; in assay [15], 0.96; in assay [16], 1.02; in assay [17], -0.075. Besides, the composite z-score in [18] amounted to 0.348; in assay [19], 0.495; in assay [20], 1.21. For the same molecule, the z-score in assay [2] is -0.612 (inactive); in assay [3], -1.25 (inactive); in assay [4] it was -0.0556 (inactive); in [6], 1.23 (inactive); in assay [14], 1.74 (inactive).
